Test results taken from PubChem BioAssay AID1159580 (chemical genetic matrix, 2015).
Values joined by “and” are separate entries in the source; they are usually repeats but may differ in a detail not shown here. Identical values can stand only once. Screen size: about 5,500 compounds; about 2,000 (36%) were called active. Inconclusive results (about 18%) are left out. The list shows a part of the results. Values without a mark were called inactive. Cut-off read from the data, not from the text of the source: active = normalized growth mostly below about 0.91 (no sharp cut-off); inconclusive = no clear call, values can overlap the other calls; inactive = mostly above about 0.92.

Assay: chemical genetic growth profiling, strain panel (AID 1159580);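 note: tested at 20 µM; growth read once vehicle control cultures reached saturation at 30 °C; 1 = growth at the plate median or of vehicle wells; lower values mean less growth of the strain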
Details: S. cerevisiae deletion strains, growth OD

C#CCCCCCCCCCCCC(O)CC(O)COC(C)=O (stereo unspecified)
normalized growth (locus YAL013W, strain DEP1, stronger effect = lower value): 0.98 | normalized growth (locus YAL021C, strain ccr4, stronger effect = lower value): 0.766 (active) | normalized growth (locus YAL026C, strain drs2, stronger effect = lower value): 0.906 (active) | normalized growth (locus YAL030W, strain snc1, stronger effect = lower value): 0.526 (active) | normalized growth (locus YBL061C, strain skt5, stronger effect = lower value): 0.841 (active) | normalized growth (locus YBR009C, strain hhf1, stronger effect = lower value): 0.263 (active) | normalized growth (locus YBR021W, strain FUR4, stronger effect = lower value): 0.925 | normalized growth (locus YBR023C, strain chs3, stronger effect = lower value): 0.756 (active) | normalized growth (locus YBR171W, strain sec66, stronger effect = lower value): 0.962 | normalized growth (locus YBR229C, strain ROT2, stronger effect = lower value): 0.982 | normalized growth (locus YBR231C, strain swc5, stronger effect = lower value): 0.962 | normalized growth (locus YBR279W, strain paf1, stronger effect = lower value): 0.87 (active) | normalized growth (locus YCL011C, strain gbp2, stronger effect = lower value): 0.32 (active) | normalized growth (locus YCL016C, strain dcc1, stronger effect = lower value): 0.805 (active) | normalized growth (locus YCL029C, strain bik1, stronger effect = lower value): 0.954 | normalized growth (locus YCL069W, strain vba3, stronger effect = lower value): 0.852 (active) | normalized growth (locus YCR088W, strain abp1, stronger effect = lower value): 0.947 | normalized growth (locus YDL005C, strain med2, stronger effect = lower value): 0.103 (active) | normalized growth (locus YDL035C, strain GPR1, stronger effect = lower value): 0.908 | normalized growth (locus YDL040C, strain nat1, stronger effect = lower value): 0.973 | normalized growth (locus YDL074C, strain BRE1, stronger effect = lower value): 0.857 | normalized growth (locus YDL101C, strain DUN1, stronger effect = lower value): 0.975 | normalized growth (locus YDL134C, strain PPH21, stronger effect = lower value): 0.972 | normalized growth (locus YDL185W, strain tfp1, stronger effect = lower value): 0.963 | normalized growth (locus YDL192W, strain arf1, stronger effect = lower value): 0.928 | normalized growth (locus YDR001C, strain nth1, stronger effect = lower value): 0.999 | normalized growth (locus YDR069C, strain doa4, stronger effect = lower value): 1.02 | normalized growth (locus YDR101C, strain arx1, stronger effect = lower value): 0.916 (active) | normalized growth (locus YDR137W, strain rgp1, stronger effect = lower value): 0.63 (active) | normalized growth (locus YDR150W, strain NUM1, stronger effect = lower value): 0.992 | normalized growth (locus YDR159W, strain sac3, stronger effect = lower value): 0.289 (active) | normalized growth (locus YDR162C, strain NBP2, stronger effect = lower value): 0.945 | normalized growth (locus YDR195W, strain ref2): 0.482 (active) | normalized growth (locus YDR297W, strain sur2, stronger effect = lower value): 0.571 (active) | normalized growth (locus YDR318W, strain mcm21, stronger effect = lower value): 0.889 (active) | normalized growth (locus YDR334W, strain swr1, stronger effect = lower value): 1.04 | normalized growth (locus YDR335W, strain msn5, stronger effect = lower value): 0.913 (active) | normalized growth (locus YDR388W, stronger effect = lower value): 0.967 | normalized growth (locus YDR392W, strain spt3, stronger effect = lower value): 0.21 (active) | normalized growth (locus YDR502C, strain sam2, stronger effect = lower value): 0.923 | normalized growth (locus YEL003W, strain gim4, stronger effect = lower value): 0.376 (active) | normalized growth (locus YEL037C, strain rad23, stronger effect = lower value): 0.997 | normalized growth (locus YEL061C, strain CIN8 (second series), stronger effect = lower value): 0.872 (active) | normalized growth (locus YEL061C, strain CIN8, stronger effect = lower value): 0.989 | normalized growth (locus YER015W, strain faa2, stronger effect = lower value): 0.714 (active) | normalized growth (locus YER016W, strain bim1, stronger effect = lower value): 0.861 (active) | normalized growth (locus YER110C, stronger effect = lower value): 0.965 | normalized growth (locus YER111C, strain swi4, stronger effect = lower value): 0.927 | normalized growth (locus YER155C, strain BEM2 (second series), stronger effect = lower value): 0.461 (active) | normalized growth (locus YER155C, strain BEM2, stronger effect = lower value): 0.988 | normalized growth (locus YER167W, strain BCK2, stronger effect = lower value): 0.953 | normalized growth (locus YFR010W, strain ubp6, stronger effect = lower value): 1.03 | normalized growth (locus YGL078C, strain dbp3, stronger effect = lower value): 0.881 (active) | normalized growth (locus YGL086W, strain mad1, stronger effect = lower value): 0.91 (active) | normalized growth (locus YGL167C, strain pmr1, stronger effect = lower value): 0.939 | normalized growth (locus YGL173C, strain kem1, stronger effect = lower value): 0.539 (active) | normalized growth (locus YGL227W, strain vid30, stronger effect = lower value): 0.72 (active) | normalized growth (locus YGL240W, strain doc1, stronger effect = lower value): 0.727 (active) | normalized growth (locus YGL248W, strain PDE1, stronger effect = lower value): 0.976 | normalized growth (locus YGL253W, strain hxk2, stronger effect = lower value): 0.788 (active) | normalized growth (locus YGR078C, strain PAC10, stronger effect = lower value): 0.905 | normalized growth (locus YGR135W, strain pre9, stronger effect = lower value): 0.918 | normalized growth (locus YGR229C, strain SMI1, stronger effect = lower value): 0.954 | normalized growth (locus YGR252W, strain gcn5, stronger effect = lower value): 0.831 | normalized growth (locus YHR013C, strain ard1, stronger effect = lower value): 1.13 | normalized growth (locus YHR027C, strain rpn1, stronger effect = lower value): 0.82 (active) | normalized growth (locus YHR030C, strain SLT2, stronger effect = lower value): 0.98 and 0.998 | normalized growth (locus YHR079C, strain IRE1 (second series), stronger effect = lower value): 0.942 | normalized growth (locus YHR079C, strain IRE1, stronger effect = lower value): 0.969 | normalized growth (locus YHR094C, strain hxt1, stronger effect = lower value): 0.97 | normalized growth (locus YHR129C, strain ARP1, stronger effect = lower value): 0.978 | normalized growth (locus YHR142W, strain chs7, stronger effect = lower value): 0.624 (active) | normalized growth (locus YHR200W, strain rpn10, stronger effect = lower value): 0.945 | normalized growth (locus YIL066C, strain RNR3, stronger effect = lower value): 0.885 | normalized growth (locus YIL073C, strain SPO22, stronger effect = lower value): 0.917 | normalized growth (locus YIL125W, strain kgd1, stronger effect = lower value): 0.965 | normalized growth (locus YIR030C, strain dcg1, stronger effect = lower value): 0.962 | normalized growth (locus YJL092W, strain hpr5, stronger effect = lower value): 0.963 | normalized growth (locus YJL095W, strain BCK1 (second series), stronger effect = lower value): 0.216 (active) | normalized growth (locus YJL095W, strain BCK1, stronger effect = lower value): 0.935 and 1 | normalized growth (locus YJL115W, strain asf1, stronger effect = lower value): 0.975 | normalized growth (locus YJL129C, strain trk1, stronger effect = lower value): 0.213 (active) | normalized growth (locus YJL134W, strain LCB3, stronger effect = lower value): 0.997 | normalized growth (locus YJL154C, strain vps35, stronger effect = lower value): 1.01 | normalized growth (locus YJL164C, strain tpk1, stronger effect = lower value): 0.258 (active) | normalized growth (locus YJL166W, strain qcr8, stronger effect = lower value): 0.283 (active) | normalized growth (locus YJL168C, strain set2, stronger effect = lower value): 0.966 | normalized growth (locus YJL187C, strain SWE1 (second series), stronger effect = lower value): 0.954 | normalized growth (locus YJR043C, strain POL32, stronger effect = lower value): 0.897 | normalized growth (locus YJR066W, strain TOR1, stronger effect = lower value): 0.957 | normalized growth (locus YJR075W, strain HOC1, stronger effect = lower value): 0.947
